Source: PubChem BioAssay
Hits are enriched below; roughly 3.4% of the tested compounds scored in any of these assays.
hgDAF12 agonist – activates the H. glycines DAF-12 receptor ligand-binding domain. HEK293 GAL4-hgDAF12 UAS-luciferase reporter, agonist luminescence; normalized to butyrate control. activation, % at 6.8 µM. 370,000 compounds, 1.8% hits. AID 687014;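 active = activation above a cutoff set at the mean of all screened compounds plus 3 SD, cut at about 10% in these data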;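 note: 0% = DMSO wells and 100% = sodium butyrate wells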
hcDAF-12 act – H. contortus DAF-12 activation, primary screen | HEK293 hcDAF-12 lit1-tk-luc reporter, luminescence; 0% DMSO, 100% Δ7-dafachronic acid | activation, % at 6.8 µM | 370,000 compounds, 1.4% hits;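 active = activation above the mean of all tested compounds plus 3 SD, cut at about 5.5% in these data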;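 note: 100% = response to 3 µM Δ7-dafachronic acid high control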
APP 5'UTR act – APP 5'UTR luciferase reporter activation; SH-SY5Y APP 5'UTR luciferase reporter, luminescence; zero percent = DMSO vehicle wells; activation, % at 2 µM; 190,000 compounds, 1% hits; AID 1276;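 active = activation above a set limit, based on mean plus 3 SD of controls, cut at about 140% in these data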
NF-kB neuron act – compounds increasing NF-kB expression in human neuronal cells; NF-kB reporter expression; stronger effect = higher value; fold change at 12.5 µM; 190,000 compounds, 1.6% hits; AID 1239; in the data active = fold change above about 3.3
ssDAF-12 act – activates DAF-12 receptor from parasite S. stercoralis | activation, % at 6.8 µM | HEK293 ssDAF-12/GRIP1 lit1-tk-luc reporter, luminescence; % of 3 µM dafachronic acid response | 370,000 compounds, 1% hits;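 active = activation above the mean over all tested compounds plus 3 SD, cut at about 0.9% in these data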;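 note: 0% = DMSO-only wells and 100% = 3 µM delta7-dafachronic acid wells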
Numbers without * were called inactive; . = no result given.

SMILES	hgDAF12 agonist	hcDAF-12 act	APP 5'UTR act	NF-kB neuron act	ssDAF-12 act
CCN(CCS(=O)(=O)c1ccc(Cl)cc1)C(=O)Nc1ccccc1	0	-2	.	.	-2
C/C(=N/NC(=O)c1ccccn1)c1c[nH]c2ccccc12	12*	6	.	.	1
COc1ccc(Oc2c(Cl)cnn(CC(=O)C(c3ccccc3)c3ccccc3)c2=O)cc1	1	3	.	.	-1
O=C(O)c1cc2c(cn1)[nH]c1ccccc12	1	6.3*	.	.	0
CN[C@H]1C[C@H]2c3cc(-c4ccccc4C)ccc3CCN2C[C@H]1[C@H](C)O	3	1	.	.	-2
CC(C)[C@H](NC(=O)OCc1ccccc1)C(=O)N[C@@H](Cc1ccccc1)C1(O)CN(C)C(C(=O)NCc2ccccn2)CO1 (stereo partly drawn)	-2	-1	.	.	-2
O=C(O)c1cc(=O)c2c(Cl)cc(Cl)cc2[nH]1	2	0	.	.	-1
COCCNC(=S)N(C)[C@H]1C[C@H]2c3[nH]c4c(-c5cccc(C)c5)cccc4c3CCN2C[C@H]1[C@H](C)O	1	-3	.	.	-2
COC(=O)c1sccc1NC(=O)c1ccc(C)cc1	2	3	.	.	0
C/C(=N\NC(=O)c1ccco1)c1ccc(NC(=O)c2cccs2)cc1	11*	2	58	1.1	0
O=C(O)c1ccc(/C=N\Nc2ccccn2)cc1	8	6.5*	.	.	0
O=c1c2ccccc2nnn1CSc1ccc2c(c1)OCCO2	9	3	113	4.2*	0
O=c1[nH]c(S)c(/C=C2\C=Nc3ccccc32)s1	2	4	.	.	1.2*
C=CCn1cccc(C(=O)Nc2ccc(N(C)C)cc2)c1=O	11*	-1	.	.	0
Cc1ccc(-c2cc(C(=O)NC3=NCCS3)c3ccccc3n2)cc1C	11*	4	49	1	0
Cc1c(NC(=O)C(C)OC(=O)c2cc(-c3cccc4ccccc34)nc3ccccc23)c(=O)n(-c2ccccc2)n1C (stereo not drawn)	11*	-2	10	0.37	0
CCCCCc1ccc(-c2ccc(/C=C/C(=O)O)cc2)nc1	-7	-3	-21	4.6*	-2
COc1ccc(C(=O)NN)cc1	9	2	.	.	-1
C[C@@]12C[C@@H]3C(=O)N(Cc4ccccc4)CC(=O)N3[C@@H]1N(S(=O)(=O)c1ccccc1)c1ccccc12	-1	-3	.	.	-1
